Screening data (PubChem)
Tau FP inhib = qHTS for Inhibitors of Tau Fibril Formation, Fluorescence Polarization; Microtubule-associated protein tau (Homo sapiens), P10636; K18 P301L tau heparin fibrillization, Alexa594 FP, 6 h; Potency, µM (top dose mostly 57.7 µM), inactives show at the highest dose activity, negative = inhibition, most hits filed as inhibitors; 280,000 compounds, 0.39% hits; AID 1468, 2008; further: potency means the concentration at half of the fitted maximal effect; nearly all actives have a fitted effect of over 55% in size
Target sequence (P10636 561-689 P618L limits assumed): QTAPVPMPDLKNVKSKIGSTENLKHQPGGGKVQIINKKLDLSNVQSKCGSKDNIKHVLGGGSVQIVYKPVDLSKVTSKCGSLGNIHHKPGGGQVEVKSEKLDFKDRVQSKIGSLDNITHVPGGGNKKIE
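Heparin (20 uM) drove fibril formation of recombinant tau K18 P301L, 15 uM unlabeled with 0.24 uM Alexa 594 label, for 6 hr at 37 C in 100 mM sodium acetate pH 7. Fluorescence polarization (555/632 nm) read 1 hr after 30 uM ThT.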
Tau ThT inhib = qHTS for Inhibitors of Tau Fibril Formation, Thioflavin T Binding; recombinant tau K18 P301L, heparin-induced fibrillization, ThT fluorescence; Potency, µM (highest dose often 57.4 µM), for inactives: at the highest dose activity, negative = inhibition, most hits filed as inhibitors; 270,000 compounds, 2.1% hits; AID 1460, 2008; further: potency means the concentration at half of the fitted maximal effect; nearly all actives have a fitted effect of over 55% in size
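Heparin-induced (20 uM) aggregation of recombinant human K18 P301L tau, 15 uM unlabeled with 0.24 uM labeled, pH 7 acetate buffer, 6 hr at 37 C with compound. Fibrils quantified by 30 uM ThT fluorescence after 1 hr ambient incubation.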
PNC inhibitor = High Content Assay for Compounds that inhibit the Assembly of the Perinucleolar Compartment | PC3M PTB-GFP, PNC prevalence imaging, 16 h; hits give low values | activity change (PNC), negative = inhibition, % at 10 µM | 140,000 compounds, 3.1% hits | AID 2417, 2010;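 active means readout at or below -70, meaning at least 70% loss of cells showing the perinucleolar compartment, a nuclear body marking cancer cells; inconclusive means readout between -30 and a set limit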;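 further: plate controls were DMSO wells for no effect and camptothecin positive control wells for full effect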
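PC3M cells stably expressing PTB-GFP, 750–1000 cells/well, treated 16 h at 37 °C with compound (23 nl of library stock), in duplicate. After paraformaldehyde fixation and Hoechst stain, imaged at 20x; PNC prevalence scored by image analysis.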
Tau fluor cs = Counterscreen qHTS for Inhibitors of Tau Fibril Formation, Fluorescence Polarization | tau K18 P301L Alexa594 fluorescence, heparin fibrillization | Potency, µM (highest dose often 57.7 µM), inactives show top-dose activity change, negative = decrease | 280,000 compounds, 0.93% hits | AID 1463, 2008; further: potency means the concentration at half of the fitted maximal effect; nearly all actives have a fitted effect of over 55% in size
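Human tau K18 P301L (15 uM unlabeled, 0.24 uM Alexa 594-labeled) in 100 mM sodium acetate pH 7 with 20 uM heparin, 6 hr at 37 C. ThT 30 uM added, 1 hr ambient; Alexa 594 FP and total fluorescence read at 555/632 nm.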
KDM4E inh = qHTS Assay for Inhibitors of Human Jumonji Domain Containing 2E (JMJD2E); 230,000 compounds, 1.6% hits; JMJD2E catalytic domain, FDH-coupled NADH fluorescence (FDH is formaldehyde dehydrogenase); Lysine-specific demethylase 4E (Homo sapiens), B2RXH2; Potency, µM (titrated, usually from 57.1 µM), inactives show top-dose activity change, negative = inhibition, hits mostly inhibitors; AID 2147, 2009; active means well fitted inhibition curve with a large enough effect, not every such curve was filed as active; inconclusive means small, poorly fitted or top-dose-only effect, or another doubt; inactive means no such curve, though single readings can be large or run the other way;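 further: potency means the concentration at half of the fitted maximal effect; 0% = wells with enzyme and -100% = buffer wells without enzyme; nearly all actives have a fitted effect of over 50% in size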
NPSR antagonist = qHTS Assay for Antagonists of the Neuropeptide S Receptor: cAMP Signal Transduction | Q6W5P4 | CHO-NPSR cells, cAMP TR-FRET, antagonist mode | Potency, µM (doses to about 38.3 µM), for the others: at the highest dose activity change, negative = inhibition, usual class: inhibitors | 220,000 compounds, 1% hits | AID 1461, 2008; further: potency means the concentration at half of the fitted maximal effect; nearly all actives have a fitted effect of over 50% in size
Target sequence (Q6W5P4 whole entry, looked up): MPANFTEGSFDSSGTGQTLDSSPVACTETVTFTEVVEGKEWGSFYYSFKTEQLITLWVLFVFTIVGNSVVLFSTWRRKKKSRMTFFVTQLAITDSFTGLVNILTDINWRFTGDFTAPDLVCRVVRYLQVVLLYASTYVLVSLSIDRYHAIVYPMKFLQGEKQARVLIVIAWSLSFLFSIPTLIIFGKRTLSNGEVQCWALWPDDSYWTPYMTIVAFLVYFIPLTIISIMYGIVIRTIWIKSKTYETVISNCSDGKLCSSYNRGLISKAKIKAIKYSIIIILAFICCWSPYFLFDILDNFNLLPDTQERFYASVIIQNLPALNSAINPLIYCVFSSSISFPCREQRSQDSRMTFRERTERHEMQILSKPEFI
* hit, by the source's call; ? = inconclusive; · = no result shown; ! = a repeat was not active; [ ] = dose if it differs, or a comment. An excerpt weighted towards active compounds, which were near 5.1% of everything screened. Unless noted, the call rests on the fitted dose curve; in most records, active means well fitted curve in the direction sought with a large enough effect; inconclusive means small, poorly fitted or top-dose-only effect, or another doubt; inactive means no such curve, though single readings can be large; an effect the other way counts as inactive or inconclusive. Unless noted, on the % scale 0 is the no-effect control and ±100 the full control effect.

SMILES	Tau FP inhib	Tau ThT inhib	PNC inhibitor	Tau fluor cs	KDM4E inh	NPSR antagonist
Cc1ccc(N=C2NC(=O)CS2)cc1	10.1%	-3.9%	?	7.5%	-0.7%	6.2%[46.1 µM]
CCCCC/C=N/NC(=O)c1[nH]c2ccc([N+](=O)[O-])cc2c1C	8.4%	?	·	?	-1.4%	34.5%
CC(=O)Nc1ccc(C(=O)N/N=C/c2cc(Br)cc(Br)c2O)cc1	0.0%	?	·	-22.1%	-7.7%	-17.2%
Cc1ccc(C(=O)Nc2ccc3oc(-c4ccncc4)nc3c2)c(Cl)c1	-10.2%	?	·	-11.5%	·	·
COc1ccc(-n2c(C)cc(/C=C3\C(=O)NN(c4ccccc4)C3=O)c2C)cc1	9.1%	?	-4.8	-30.0%	-9.4%	-46.1%
CCOC(=O)c1c(C)oc2c1cc(NS(=O)(=O)c1ccc(C)cc1)c1ccccc12	-1.6%	0.8%	·	-20.9%	·	·
Cc1ccc(C)c(CN2C(=O)CSc3ccc(C(=O)NCCc4ccc(Cl)cc4)cc32)c1	-4.4%	1.0%	·	-11.7%	·	·
O=C(CCC1COc2ccccc2O1)NCC1COc2ccccc2O1 (stereo not given)	4.1%	-8.8%	-100.0*	-11.4%	-19.8%	-5.3%[46.1 µM]
C=CCN1C=C2C(=O)C(C)(OC(=O)c3cccs3)C(=O)C=C2C=C1CCCC(=O)OC (stereo not given)	?	?	·	-0.2%[11.6 µM]	15.8µM*!	-7.8%
Cc1ccccc1C(=O)NCC(=O)NNC(=S)NC(=O)c1ccccc1	4.3%	-5.6%	-83.1*	-4.8%	-1.9%	7.8%
COC(=O)c1cc(N=Nc2sc(N)nc2C)cc(C(=O)OC)c1	8.8%	15.8µM*	·	?	-17.7%	-2.2%
O=C(Cn1c(C(=O)N2CCN(C3CCCC3)CC2)cc2sccc21)c1ccccc1	2.1%	-2.9%	-121.8*	-1.8%	4.4%	-4.4%[46.1 µM]
CCOC(=O)c1cccc(NC(=O)CC2C(=O)N(c3ccc(F)cc3)C(=O)N2C(C)C)c1 (stereo not given)	-0.1%	8.6%	·	-6.6%	·	·
Cc1cccc2cc(C#N)c(SCC(=O)NCC3CCCO3)nc12 (stereo not given)	3.2%	0.8%	-20.9	8.1%	-1.3%	?
COC(=O)c1sc2nc(C)c([N+](=O)[O-])c(C)c2c1N	-2.8%	3.16µM*	-13.1	-24.7%	7.5%	2.1%
C/C(=N\NC(=O)c1cc(-c2cccnc2)nc2ccccc12)c1ccc(O)cc1O	19.7%	7.94µM*	-92.2*	?	0.7%	-16.9%
Cc1c(C(=O)Nc2ccc3c(c2)CCC3)cccc1[N+](=O)[O-]	2.2%	4.8%	-113.8*	1.1%	3.0%	-26.3%
COc1cccc(C(=O)Nc2ccccc2C(=O)OCc2cc(=O)n3nc(C4CC4)sc3n2)c1	11.1%	3.3%	·	9.3%	·	·
COc1ccc(CNC(=O)C(C#N)c2nc3ccccc3nc2N2CCN(C)CC2)cc1 (stereo not given)	-1.2%	15.8µM*	-18.5	-29.6%	0.5%	-18.5%[46.1 µM]
COc1ccccc1NC(=O)CCNS(=O)(=O)c1ccc2c(c1)CCN2C(=O)C1CC1	2.3%	8.6%	·	7.5%	·	·
O=C1CC(c2ccco2)CC(O)=C1C=NCC1NCCc2ccccc21 (stereo not given)	-6.9%	?	112.5	-14.1%	20µM*	1.4%[46.1 µM]
COc1ccccc1-c1cc(=O)c2cc(O)ccc2o1	-7.1%	-17.6%	·	-15.2%	-4.9%	·
Cn1c(=O)c(Cc2ccccc2)c(O)c2ccccc21	3.1%	-5.0%	-28.2	-9.5%	?	2.7%[46.1 µM]
COC(=O)c1cccc(NC(=O)CSc2nnc(COc3ccccc3)n2C)c1	5.0%	10.0%	-126.1*	0.3%	-5.2%	-10.3%[46.1 µM]
CCCCC1=CC2=C(c3ccco3)C(=O)C(C)(OC(=O)c3ccc(OC)cc3)C(=O)C2=CN1Cc1ccccc1 (stereo not given)	5.1%[11.6 µM]	12.6µM*!	·	2.1%[11.6 µM]	15.8µM*!	-52.2%
COc1ccc(N2CCN(S(=O)(=O)c3ccc4c(c3)CCCN4C(C)=O)CC2)cc1	-3.8%	2.4%	·	-10.1%	·	·
